From PubChem BioAssay (NCI)
Compounds without any hit were thinned out: in the full panel of roughly 79,000, 15% have a hit. The source made the active and inactive calls. Rule as the data show it: active = growth inhibition above about 70%; inactive = the rest.

Key:
[1] = NCI Yeast Anticancer Drug Screen. Data for the rad50 strain (AID 155);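 also: 0% = growth of vehicle-only cultures of the same strain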; settings: S. cerevisiae rad50 strain growth inhibition; at 50.0 µM; hits give high values
How it was run: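 A DNA repair-deficient yeast mutant serves as the test organism; compound-induced growth inhibition is calculated against vehicle-treated cells.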

[2] = NCI Yeast Anticancer Drug Screen. Data for the mec2-1 strain (AID 157); settings: S. cerevisiae mec2-1 strain, at 50.0 µM, hits give high values
How it was run: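 mec2-1 yeast strain, carrying an alteration in DNA damage repair or cell cycle control, was exposed to compounds; growth inhibition was measured relative to vehicle-treated controls.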

[3] = NCI Yeast Anticancer Drug Screen. Data for the sgs1 mgt1 strain (AID 161);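 also: 0% = growth of cultures given vehicle only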; settings: S. cerevisiae sgs1 mgt1 strain, at 50.0 µM, hits give high values
How it was run: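 Growth of a repair-deficient yeast mutant was monitored after compound treatment and expressed as inhibition relative to vehicle-treated cultures.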

[4] = NCI Yeast Anticancer Drug Screen. Data for the cln2 rad14 strain (AID 165);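 also: 0% = growth equal to vehicle treated cultures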; settings: S. cerevisiae cln2 rad14 strain, at 50.0 µM, hits give high values
How it was run: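 Yeast carrying cln2 and rad14 alterations (cell cycle control and DNA damage repair) were exposed to compounds. Growth inhibition was measured against vehicle-treated controls.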

[5] = NCI Yeast Anticancer Drug Screen. Data for the bub3 strain (AID 167); settings: S. cerevisiae bub3 mutant strain, at 50.0 µM, hits give high values
How it was run: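 Inhibition values come from growth of compound-treated mutant yeast normalised to vehicle-treated controls.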

[6] = NCI Yeast Anticancer Drug Screen. Data for the mlh1 rad18 strain (AID 175); settings: S. cerevisiae mlh1 rad18 strain growth inhibition; at 50.0 µM; hits give high values
How it was run: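 Growth inhibition of the yeast strain was measured after compound exposure and expressed relative to vehicle-treated controls. The strain carries defined defects in DNA damage repair.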

Measured: growth inhibition

NC(=O)c1ccc[n+](-c2ccc([N+](=O)[O-])cc2[N+](=O)[O-])c1
inactive: [2] 54.6% | [4] 39.8% | [5] 17.3% | [6] 63.4%
active: [1] 79.3% | [3] 80.2%

c1ccc(-c2c3ccccc3cc3c2ccc2ccccc23)cc1
inactive: [1] -13.4% | [2] -12.2% | [3] -3.95% | [4] 9.25% | [5] 19.5% | [6] 0.55%

COc1c(NC(=O)Nc2ccc(SC)cc2)cccc1[N+](=O)[O-]
inactive: [1] 2.35% | [2] 15.6% | [3] 23.6% | [4] 5.1% | [5] 41.3% | [6] 9.65%

COc1cccc(NC(=S)NCc2cccnc2)c1
inactive: [1] -13.4% | [2] -24.9% | [3] 9.1% | [4] 9.25% | [5] -13.2% | [6] -5.3%

CN(C)C(=S)Oc1ccc([N+](C)(C)C)cc1
inactive: [1] -3.7% | [2] 3.55% | [3] 2.5% | [4] -4.6% | [5] 3.15% | [6] -1%

O=C1C2=C(c3ccccc31)C(c1ccc(Cl)cc1)NC(=S)N2 (stereo unspecified)
inactive: [1] 52.6% | [2] 26.5% | [3] 57.8% | [4] 35.2% | [5] 44.4% | [6] 60.1%

COC(=O)N1c2ccccc2[C@@H](O)[C@@H]1OC
inactive: [1] 14.4% | [2] 11.7% | [3] 7.25% | [4] -4.7% | [5] 11.7% | [6] -6.6%

COC1=CC(=O)O/C1=C(\OC)C1OC1c1ccccc1 (stereo unspecified)
inactive: [1] -4% | [2] -7.25% | [3] 2.9% | [4] -1.35% | [5] -6.5% | [6] -24.9%

CC(=O)CC(=O)Nc1ccc(C(=O)O)c(O)c1
inactive: [1] -14.2% | [2] -18.9% | [3] 8.4% | [4] -1.45% | [5] 32.1% | [6] -1%

C#C/C=C/CC(OC(C)=O)C1C/C=C\CC(Br)C(CC)O1 (stereo unspecified)
inactive: [1] 31.1% | [2] 16.5% | [3] 46% | [4] 36.1% | [5] 49% | [6] 45.3%

Cc1ccc(N=Nc2sc(N)nc2-c2ccc(Cl)cc2)cc1
inactive: [1] 28.6% | [2] -2.55% | [3] 35.6% | [4] 39.6% | [5] 17.1% | [6] 62.9%

O=C(Nc1cccc(C(F)(F)F)c1)OCCOc1ccc(Cl)cc1
active: [1] 99.2% | [2] 99.3% | [3] 99.2% | [4] 98% | [5] 99% | [6] 98%

COc1c2c(c(OC)c3c(=O)c4ccccc4[nH]c13)OCO2
inactive: [1] 12.6% | [2] -8.85% | [3] 26.9% | [4] -2.25% | [5] 18.2% | [6] 22.9%

COC(=O)/C=C(C)/C=C/C1OC(C)OCC1O (stereo unspecified)
inactive: [1] 7.55% | [2] 2.3% | [3] -3.65% | [4] -8.55% | [5] -5.45% | [6] 5.5%

CC1CC[P+](C)(c2ccccc2)c2ccccc21 (stereo unspecified)
inactive: [1] 26% | [2] 15.7% | [3] 1.6% | [4] -4.6% | [5] 2.75% | [6] 20.6%

CN/C=C(/c1ccc(OC)cc1)C(O)c1ccc(OC)c(OC)c1 (stereo unspecified)
inactive: [1] -17.9% | [2] -16.2% | [3] -38% | [4] 2.75% | [5] -10.8% | [6] -20.4%

COc1ccc(/C=N/n2cnc3c(c2=O)S/C(=C2/SC(=S)N(c4ccc(C)cc4)C2=O)N3c2ccccc2)cc1
inactive: [1] -29.5% | [2] -57.2% | [3] -12.8% | [4] -75% | [5] -25.9% | [6] -11.9%

Cn1cnc([N+](=O)[O-])c1SCC(=O)O
inactive: [1] -36.4% | [2] -0.6% | [3] -29.5% | [4] -22.9% | [5] -17.9% | [6] -3.7%

CC(=O)Oc1c(C(C)(C)C)cc([N+](=O)[O-])c(C)c1[N+](=O)[O-]
active: [1] 97% | [2] 97.3% | [3] 94.9% | [4] 74.2% | [5] 94% | [6] 95.2%

O=C(O)c1ccc(Cl)cc1CC(Cl)(Cl)Cl
inactive: [1] 3.55% | [2] 25.5% | [3] 15.1% | [4] 24.5% | [5] 21.1% | [6] 17.1%

CC(C)(CC1(C)NC(=O)NC1=O)OCc1ccccc1 (stereo unspecified)
inactive: [1] -0.5% | [2] -30.1% | [3] -14.8% | [4] -24.2% | [5] -45.8% | [6] 1.95%

N#C/C(=N/Nc1ccccc1)c1ccccc1
inactive: [1] 6.5% | [2] 9.1% | [3] -12.1% | [4] -11.2% | [5] 1.85% | [6] -7.95%

Cc1ccc2[nH]c(=O)cc(C(F)(F)F)c2c1
inactive: [1] 13.2% | [2] 6.35% | [3] 5.4% | [4] -2.1% | [5] -15.2% | [6] 21.7%

CC(=O)NC1(C)CC[C@H]2CC1C(C)=NC2(C)C (stereo partly specified)
inactive: [1] -13.2% | [2] -3.95% | [3] -6.9% | [4] 2.85% | [5] -8.15% | [6] -14.3%

Cn1c(=O)n2n(c1=O)C1C=CC2C2C=C(c3ccccc3)C21 (stereo unspecified)
inactive: [1] -18.4% | [2] -1.35% | [3] -0.8% | [4] 1.75% | [5] 36.5% | [6] 0.3%

CC(=O)c1cc(C)ccc1Br
inactive: [1] 7.2% | [2] 6.65% | [3] -16.3% | [4] 0.5% | [5] -7.85% | [6] 7.35%

OC1(c2cccc(C(F)(F)F)c2)CCNCC1
inactive: [1] -21.8% | [2] -13.5% | [3] -7.4% | [4] -6.9% | [5] -22.6% | [6] -8.3%

CC(=O)OCCN(C)C
inactive: [1] 3.4% | [2] -1.85% | [3] -16% | [4] 8.5% | [5] -19.4% | [6] -10.4%

COc1ccc(N=N/C(=N/NC(=O)c2ccccc2)c2ccc(N(CCC#N)CCC#N)cc2C)cc1
inactive: [1] -4.35% | [2] -13.5% | [3] -22.8% | [4] -7.2% | [5] -23.1% | [6] -44.5%

c1ccc2[nH]c3[nH]c4[nH]c5ccccc5[nH]c4[nH]c3[nH]c2c1
inactive: [1] -29.2% | [2] -9.2% | [3] -20.6% | [4] -6.2% | [5] -8.5% | [6] -11.8%

CCC(C)N(C(=O)C(C)Br)C(C)CC (stereo unspecified)
inactive: [1] 2.95% | [2] -9.4% | [3] -19.2% | [4] -39.2% | [5] -10% | [6] 5.9%

C=C1CCc2ccccc2C1=O
inactive: [1] 23.4% | [2] -4% | [3] 4.25% | [4] -5.55% | [5] 7.15% | [6] 13.6%

Cc1ccc(C(=O)c2sc(Nc3cccc(C(F)(F)F)c3)c(C#N)c2N)c(C)c1
inactive: [1] 16.8% | [2] 3.35% | [3] 5.9% | [4] 11.2% | [5] 3.05% | [6] -12.6%

Cc1ccc(CO)cc1C
inactive: [1] 4.75% | [2] -8.5% | [3] -2.2% | [4] -6.55% | [5] -1.35% | [6] -0.15%

O=C(Nc1ccc(Cl)c(Cl)c1)C(=O)C(C(=O)c1ccccc1-c1ccccc1)C1OC(=O)c2ccccc21 (stereo unspecified)
inactive: [1] 20.2% | [2] -0.45% | [3] 5.85% | [4] -50.5% | [5] 4.85% | [6] -8.9%

N#Cc1ccc(OCCCOc2ccccc2)cc1
inactive: [1] 4.2% | [2] 47.5% | [3] 20.8% | [4] -2.7% | [5] 37.4% | [6] 4.5%

C=C1C(=O)O[C@H]2C1[C@H](OC(=O)/C(C)=C\COC(C)=O)C[C@]1(CO1)[C@@H]1[C@H](O)[C@H]3O[C@@]3(C)[C@@H]12 (stereo partly specified)
inactive: [1] -5.95% | [2] -26.4% | [3] -13% | [4] -1% | [5] -52% | [6] -2.05%

Cc1ccc(NC(=O)C2C(=O)N(c3ccc(C)c(C)c3)C(=O)C2N=N)cc1C (stereo unspecified)
inactive: [1] 7.9% | [2] 34.8% | [3] 26.6% | [4] -41.8% | [5] 0.35% | [6] 44.9%

CC1(c2ccccc2)SCCS1
inactive: [1] 4.9% | [2] 2.05% | [3] -7.7% | [4] -34.3% | [5] -13.9% | [6] -6.4%

COc1cccc(-c2ccccc2)c1
inactive: [1] 7.35% | [2] 10.9% | [3] -11.3% | [4] 3.2% | [5] 14.6% | [6] -16.6%

CCCCCOP(=O)(Cc1ccc(Cl)cc1)OCCCCC
active: [1] 99.6% | [2] 99.7% | [3] 99.5% | [4] 99.5% | [5] 99.4% | [6] 99.5%
